From the supplement of paper PMC10849652
About 7,900 targets were measured; listed, in parts, are those with a hit and a random draw of the rest. About 0.6% of all pairs of compound and target were hits.

compound: c1cn2cc(-c3ccc4cn[nH]c4c3)nc(Nc3ccc(N4CCOCC4)cc3)c2n1 [entospletinib]; assay: log2 fold change, soluble protein after heating vs DMSO (PISA); higher = thermal stabilisation; K562 cells, 10 uM, 30 min; active = over 0.2 and 3.5 SD of the protein, either way, in both replicates (recomputed)
Outline: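 K562 cells at 2×10^6 cells/mL were treated for 30 min with 10 μM compound, and aliquots were heated for 3 min over 48°C-58°C before pooling. Extraction used PBS with 0.5% NP-40 at 4°C, and soluble protein was the supernatant after 21,000xg for 90 min, measured by TMTpro 16plex LC-MS/MS with channel sums equalised. Thermal stability values, relative to control samples and from duplicates, are log2 fold changes.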

Sequence of UniProt Q5VU43 (Q5VU43 whole entry, looked up): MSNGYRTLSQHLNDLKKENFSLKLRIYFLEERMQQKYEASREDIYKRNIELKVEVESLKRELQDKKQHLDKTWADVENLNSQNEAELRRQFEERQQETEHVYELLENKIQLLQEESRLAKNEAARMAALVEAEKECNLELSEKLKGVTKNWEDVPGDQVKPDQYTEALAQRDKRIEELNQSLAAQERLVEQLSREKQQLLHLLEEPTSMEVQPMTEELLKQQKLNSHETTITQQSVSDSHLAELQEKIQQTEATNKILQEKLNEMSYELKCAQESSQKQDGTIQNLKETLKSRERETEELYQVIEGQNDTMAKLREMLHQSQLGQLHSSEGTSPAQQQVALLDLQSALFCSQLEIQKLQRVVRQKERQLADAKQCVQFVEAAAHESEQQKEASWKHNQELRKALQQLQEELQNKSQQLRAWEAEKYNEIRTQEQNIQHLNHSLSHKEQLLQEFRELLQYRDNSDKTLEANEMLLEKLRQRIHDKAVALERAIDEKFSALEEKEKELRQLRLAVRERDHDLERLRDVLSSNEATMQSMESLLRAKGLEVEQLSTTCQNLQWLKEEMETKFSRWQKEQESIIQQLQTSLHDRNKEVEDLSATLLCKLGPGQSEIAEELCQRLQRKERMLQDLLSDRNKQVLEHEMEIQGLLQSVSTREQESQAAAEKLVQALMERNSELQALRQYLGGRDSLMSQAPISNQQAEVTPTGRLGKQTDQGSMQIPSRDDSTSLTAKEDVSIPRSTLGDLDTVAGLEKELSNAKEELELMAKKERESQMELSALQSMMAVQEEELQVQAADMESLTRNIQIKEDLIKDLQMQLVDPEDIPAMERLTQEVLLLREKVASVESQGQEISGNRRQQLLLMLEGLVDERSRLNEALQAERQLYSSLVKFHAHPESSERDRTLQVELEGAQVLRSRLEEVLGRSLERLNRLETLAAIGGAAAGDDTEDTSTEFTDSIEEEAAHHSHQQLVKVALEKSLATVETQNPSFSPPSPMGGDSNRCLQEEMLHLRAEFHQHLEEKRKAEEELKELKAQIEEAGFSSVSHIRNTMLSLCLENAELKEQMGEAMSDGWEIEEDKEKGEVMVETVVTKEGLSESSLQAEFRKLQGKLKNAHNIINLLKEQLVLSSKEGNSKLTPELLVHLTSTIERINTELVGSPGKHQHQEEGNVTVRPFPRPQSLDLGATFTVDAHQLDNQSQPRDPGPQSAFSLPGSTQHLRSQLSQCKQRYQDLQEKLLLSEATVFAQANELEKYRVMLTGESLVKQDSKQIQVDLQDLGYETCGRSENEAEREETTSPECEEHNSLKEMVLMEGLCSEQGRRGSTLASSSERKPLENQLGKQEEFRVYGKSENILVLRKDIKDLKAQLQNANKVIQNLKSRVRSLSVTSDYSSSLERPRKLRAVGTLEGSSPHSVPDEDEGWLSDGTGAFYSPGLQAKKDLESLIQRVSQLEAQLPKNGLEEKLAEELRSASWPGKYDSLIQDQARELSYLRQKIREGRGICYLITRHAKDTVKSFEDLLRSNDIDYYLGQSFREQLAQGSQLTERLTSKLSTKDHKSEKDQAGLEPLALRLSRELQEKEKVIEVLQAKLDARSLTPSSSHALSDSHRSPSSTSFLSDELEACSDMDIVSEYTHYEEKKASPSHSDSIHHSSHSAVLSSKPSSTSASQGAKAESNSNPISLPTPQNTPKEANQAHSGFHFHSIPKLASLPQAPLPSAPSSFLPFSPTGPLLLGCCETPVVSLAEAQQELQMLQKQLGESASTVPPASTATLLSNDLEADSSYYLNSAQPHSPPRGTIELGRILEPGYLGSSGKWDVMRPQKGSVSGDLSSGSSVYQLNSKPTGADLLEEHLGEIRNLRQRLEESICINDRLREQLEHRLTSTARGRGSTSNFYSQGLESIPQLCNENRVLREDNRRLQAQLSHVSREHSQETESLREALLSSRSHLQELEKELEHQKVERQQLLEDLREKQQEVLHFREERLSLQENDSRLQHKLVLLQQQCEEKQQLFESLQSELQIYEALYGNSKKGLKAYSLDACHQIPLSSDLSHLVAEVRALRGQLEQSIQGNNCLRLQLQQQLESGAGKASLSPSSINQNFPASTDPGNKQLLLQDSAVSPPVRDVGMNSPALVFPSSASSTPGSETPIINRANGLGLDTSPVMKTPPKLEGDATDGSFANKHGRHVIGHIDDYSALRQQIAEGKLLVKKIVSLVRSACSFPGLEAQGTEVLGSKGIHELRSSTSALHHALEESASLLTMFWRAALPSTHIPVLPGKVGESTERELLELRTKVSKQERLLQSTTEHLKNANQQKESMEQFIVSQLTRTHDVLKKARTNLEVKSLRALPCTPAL
Sequence of UniProt P62191 (P62191 whole entry, looked up): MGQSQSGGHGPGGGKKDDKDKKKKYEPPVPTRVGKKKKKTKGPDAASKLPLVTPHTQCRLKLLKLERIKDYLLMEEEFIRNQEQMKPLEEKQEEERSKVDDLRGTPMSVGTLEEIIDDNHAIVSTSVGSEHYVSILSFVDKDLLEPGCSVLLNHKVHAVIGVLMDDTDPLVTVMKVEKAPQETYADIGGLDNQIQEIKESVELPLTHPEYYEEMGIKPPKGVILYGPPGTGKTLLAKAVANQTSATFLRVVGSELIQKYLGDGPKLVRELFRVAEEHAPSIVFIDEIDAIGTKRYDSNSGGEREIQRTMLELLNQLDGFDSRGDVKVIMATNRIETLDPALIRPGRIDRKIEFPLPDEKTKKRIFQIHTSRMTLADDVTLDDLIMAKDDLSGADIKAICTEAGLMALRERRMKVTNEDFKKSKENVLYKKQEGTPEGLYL
Sequence of UniProt Q9Y5Y5 (Q9Y5Y5 whole entry, looked up): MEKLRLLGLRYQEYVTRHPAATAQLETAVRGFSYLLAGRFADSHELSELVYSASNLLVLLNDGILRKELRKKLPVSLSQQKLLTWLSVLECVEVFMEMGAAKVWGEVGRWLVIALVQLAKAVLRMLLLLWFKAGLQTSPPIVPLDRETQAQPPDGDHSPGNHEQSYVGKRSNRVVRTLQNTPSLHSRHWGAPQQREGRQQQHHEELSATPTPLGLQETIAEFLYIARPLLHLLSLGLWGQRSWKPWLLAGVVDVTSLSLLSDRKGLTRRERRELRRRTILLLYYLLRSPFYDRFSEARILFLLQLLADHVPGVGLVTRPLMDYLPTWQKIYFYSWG
Sequence of UniProt Q9UPN7 (Q9UPN7 whole entry, looked up): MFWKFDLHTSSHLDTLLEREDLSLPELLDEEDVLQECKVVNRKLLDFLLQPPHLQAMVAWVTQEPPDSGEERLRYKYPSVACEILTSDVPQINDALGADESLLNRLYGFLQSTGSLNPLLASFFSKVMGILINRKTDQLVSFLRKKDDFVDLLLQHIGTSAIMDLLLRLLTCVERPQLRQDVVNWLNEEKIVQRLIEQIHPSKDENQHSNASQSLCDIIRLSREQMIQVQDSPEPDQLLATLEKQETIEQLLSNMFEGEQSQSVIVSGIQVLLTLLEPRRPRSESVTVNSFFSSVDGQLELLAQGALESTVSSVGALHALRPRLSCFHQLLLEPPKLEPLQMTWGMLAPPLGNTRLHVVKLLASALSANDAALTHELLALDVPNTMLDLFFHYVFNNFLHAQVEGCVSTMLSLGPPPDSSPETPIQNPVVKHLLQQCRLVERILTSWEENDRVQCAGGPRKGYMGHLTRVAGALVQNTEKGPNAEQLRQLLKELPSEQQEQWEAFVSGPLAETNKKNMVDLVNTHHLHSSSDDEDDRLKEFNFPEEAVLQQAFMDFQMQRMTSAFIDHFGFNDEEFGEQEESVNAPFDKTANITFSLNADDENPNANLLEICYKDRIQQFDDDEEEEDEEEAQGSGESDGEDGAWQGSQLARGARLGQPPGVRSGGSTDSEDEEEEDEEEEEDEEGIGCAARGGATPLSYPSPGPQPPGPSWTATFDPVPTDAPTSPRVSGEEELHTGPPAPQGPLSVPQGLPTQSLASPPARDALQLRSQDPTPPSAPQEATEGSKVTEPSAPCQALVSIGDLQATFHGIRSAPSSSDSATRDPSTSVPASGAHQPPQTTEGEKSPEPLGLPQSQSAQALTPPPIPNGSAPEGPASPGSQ
Sequence of UniProt P43686 (P43686 whole entry, looked up): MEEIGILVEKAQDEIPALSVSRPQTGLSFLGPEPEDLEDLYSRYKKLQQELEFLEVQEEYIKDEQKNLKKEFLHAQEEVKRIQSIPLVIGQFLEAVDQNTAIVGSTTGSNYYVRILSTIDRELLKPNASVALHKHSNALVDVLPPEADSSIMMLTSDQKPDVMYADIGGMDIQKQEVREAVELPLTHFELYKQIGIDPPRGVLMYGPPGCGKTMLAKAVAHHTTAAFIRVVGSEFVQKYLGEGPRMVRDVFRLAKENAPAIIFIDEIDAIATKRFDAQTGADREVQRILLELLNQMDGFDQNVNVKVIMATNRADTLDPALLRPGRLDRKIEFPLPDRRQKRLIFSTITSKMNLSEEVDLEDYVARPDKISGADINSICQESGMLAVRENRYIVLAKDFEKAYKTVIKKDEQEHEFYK
Sequence of UniProt O95997 (O95997 whole entry, looked up): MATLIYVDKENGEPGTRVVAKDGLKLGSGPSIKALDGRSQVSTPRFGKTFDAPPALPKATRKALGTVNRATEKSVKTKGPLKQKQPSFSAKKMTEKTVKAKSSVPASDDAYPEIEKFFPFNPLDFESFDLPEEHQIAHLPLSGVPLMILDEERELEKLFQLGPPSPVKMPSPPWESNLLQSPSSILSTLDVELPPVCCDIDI
Sequence of UniProt Q96KB5 (Q96KB5 whole entry, looked up): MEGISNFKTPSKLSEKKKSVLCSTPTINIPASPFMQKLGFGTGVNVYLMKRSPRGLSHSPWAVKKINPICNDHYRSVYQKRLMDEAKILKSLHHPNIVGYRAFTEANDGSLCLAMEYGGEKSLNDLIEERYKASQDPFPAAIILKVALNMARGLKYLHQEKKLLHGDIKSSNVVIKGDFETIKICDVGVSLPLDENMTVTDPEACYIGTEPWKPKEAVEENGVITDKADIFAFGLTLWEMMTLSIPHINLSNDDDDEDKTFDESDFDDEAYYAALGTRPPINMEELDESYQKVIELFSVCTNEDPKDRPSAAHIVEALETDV

log2 fold change, inactive:
PITRM1 isoform 2 (UniProt Q5JRX3) -0.103, POLR2G (UniProt P62487) 0.183, PPP6R1 (UniProt Q9UPN7) 0.033, PTTG1 (UniProt O95997) -0.027, PSMC4 (UniProt P43686) -0.008, PBK (UniProt Q96KB5) 0.109, PDE4DIP isoform 4 (UniProt Q5VU43) 0.018, PCID2 (UniProt Q5JVF3) 0.014, PML (UniProt P29590) 0.073, PSMC1 (UniProt P62191) 0.006, PLCL1 (UniProt Q15111) -0.099, PI4K2B (UniProt Q8TCG2) -0.005, PEX16 isoform 2 (UniProt Q9Y5Y5) -0.081, PPID (UniProt Q08752) 0.019
